The panel holds about 83,000 compounds, 20% with a hit somewhere; the sample as a whole holds those more often.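 Cell lines were cultured in 96-well plates, exposed to a single compound concentration, and assessed for percent growth 48 hours later.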 Values without a mark were called inactive. Calls of active or inactive are those of the source. How the source made its calls: active means growth percent below 10; inactive means the rest.
How the values were obtained:
Assay in all cases: NCI-60 one-dose screen, 48 h (100 = growth as untreated, 0 = no growth, -100 = all killed)
Details in all cases: 10 µM
SR leukemia = system: SR leukemia
RPMI-8226 leukemia = system: RPMI-8226 leukemia
OVCAR-8 ovarian = system: OVCAR-8 ovarian
OVCAR-5 ovarian = system: OVCAR-5 ovarian
OVCAR-4 ovarian = system: OVCAR-4 ovarian
SK-OV-3 ovarian = system: SK-OV-3 ovarian
IGROV1 ovarian = system: IGROV1 ovarian
OVCAR-3 ovarian = system: OVCAR-3 ovarian
HS 578T breast = system: HS 578T breast
NCI/ADR-RES ovarian = system: NCI/ADR-RES ovarian
T-47D breast = system: T-47D breast
BT-549 breast = system: BT-549 breast
MDA-MB-435 melanoma = system: MDA-MB-435 melanoma
SW-620 colon = system: SW-620 colon
MCF7 breast = system: MCF7 breast
HCT-116 colon = system: HCT-116 colon
HCC-2998 colon = system: HCC-2998 colon
KM12 colon = system: KM12 colon

Compound | growth (SR leukemia) | growth (RPMI-8226 leukemia) | growth (OVCAR-8 ovarian) | growth (OVCAR-5 ovarian) | growth (OVCAR-4 ovarian) | growth (SK-OV-3 ovarian) | growth (IGROV1 ovarian) | growth (OVCAR-3 ovarian) | growth (HS 578T breast) | growth (NCI/ADR-RES ovarian) | growth (T-47D breast) | growth (BT-549 breast) | growth (MDA-MB-435 melanoma) | growth (SW-620 colon) | growth (MCF7 breast) | growth (HCT-116 colon) | growth (HCC-2998 colon) | growth (KM12 colon)
COc1ccc2c(c1)OC(N)=C(C#N)C2c1cc(OC)c(OC)c(OC)c1 (configuration not stated) | 4.02% (active) | 11.6% | 14.6% | 39.3% | 39.8% | 50% | 7.64% (active) | -39.8% (active) | 25.3% | -24.3% (active) | 16.7% | 5.64% (active) | -16.7% (active) | 17.1% | 13.3% | 3.4% (active) | 15% | 
Cc1ccc(/C=C/C(=O)C(=O)/C=C/c2ccc(C)cc2)cc1 | 68% | 45.2% | 109% | 97.8% | 98.6% | 109% | 94.4% | 112% | 92.6% | 103% | 92.4% | 95.3% | 76.9% | 100% | 23.8% | -36.8% (active) | 110% | 
CCOC(=O)c1cc(C(=O)c2ccc(OC)c(OC)c2)n2ccncc12 | 78.5% | 88.3% | 94.9% | 124% | 104% | 64.2% | 102% | 108% | 102% | 96.9% | 78.8% | 84.5% | 104% | 100% | 79.6% | 93.3% | 101% | 101%
COc1ccc(NC(=O)C2CC3C=CC2C3)c([N+](=O)[O-])c1 (configuration not stated) | 85.4% | 104% | 101% | 96.5% | 92.7% | 102% | 108% | 99.4% | 95.4% | 97.6% | 98.1% | 139% | 102% | 110% | 101% | 120% | 103% | 
O=C(N/N=C/c1c(Cl)cccc1Cl)c1ccccc1Nc1cccc(C(F)(F)F)c1 | 70.8% | 82.5% | 103% | 105% | 99.1% | 107% | 74.9% | 104% | 85% | 100% | 94.4% | 81.3% | 110% | 96.2% | 94.7% | 93.1% | 117% | 
CN(C)CCC1(c2ccccc2)CCN(C)C1=O (configuration not stated) | 112% | 108% | 104% | 107% | 113% | 100% | 109% | 99.5% | 108% | 103% | 104% | 106% | 105% | 103% | 106% | 110% | 108% | 103%
COc1cc(-c2nn(-c3ccc(NC(=O)NCCNS(=O)(=O)c4ccc(F)cc4)cc3)cc2-c2ccncc2)ccc1Cl | 1.26% (active) | -21.6% (active) | 9.18% (active) | 27.1% | 41.8% | 18.1% | 27.3% | 7.55% (active) | 21.6% | 79.2% | 34.8% | -3.98% (active) | -0.232% (active) | 18.3% | 6.49% (active) | -3.49% (active) | 6.84% (active) | 2.84% (active)
CCC(CC)n1c(C)cc(=O)n1C(CC)CC | 118% | 106% | 104% | 99.4% | 107% | 104% | 140% | 113% | 110% | 107% | 105% | 122% | 102% | 105% | 105% | 105% | 105% | 115%
CCCCc1oc2ccccc2c1C(=O)c1cc(I)c(OCCN(CC)CC)c(I)c1 | -51.8% (active) | -29.5% (active) | -10% (active) | -36% (active) | 10.3% | -38.1% (active) | 29.5% | 12% | -19.3% (active) | -20.3% (active) | 7% (active) | -50% (active) | -56.2% (active) | -96.3% (active) | -67% (active) | -61.4% (active) | -88.5% (active) | -47.6% (active)
CS(=O)(=O)c1nccc(-c2c(-c3cccc(OCc4ccccc4)c3)nc3sccn23)n1 | 37.9% | 81.6% | 92.7% | 89.2% | 73.8% | 72.8% | 58.4% | 89.4% | 79.1% | 90.7% | 65% | 54.9% | 78.5% | 47.1% | 77.4% | 58.3% | 32.4% | 50.7%
CCc1cc(Cl)c(OC)c(C(=O)NCC2CCCN2CC)c1O (configuration not stated) | 81.6% | 95.8% | 92.5% | 88.2% | 86.5% | 79.9% | 98.4% | 100% | 88.7% | 94.2% | 80.9% | 89.2% | 92.7% | 91.7% | 95.8% | 88.5% | 96.4% | 101%
CS(=O)(=O)c1nccc(-c2c(-c3cccc(OCCN4CCOCC4)c3)nc3sccn23)n1 | 78.3% | 47.8% | 92.1% | 96.6% | 76.8% | 84.9% | 80.2% | 94.8% | 88.7% | 93.3% | 81% | 108% | 98.4% | 97.7% | 69.3% | 78.4% | 101% | 96.6%
COc1cc2cc(Oc3ccc(NC(=O)Nc4cccc(C(F)(F)F)c4)cc3)c(C)nc2cc1OC | -6.62% (active) | -5.94% (active) | 8.32% (active) | 27.8% | 31.7% | 3.35% (active) | 8.77% (active) | -0.54% (active) | 22.5% | 6.98% (active) | 27.8% | -8.13% (active) | 7.23% (active) | 17.5% | 6.81% (active) | 6.71% (active) | 25.4% | -10.2% (active)
O=C(Nc1ccc(F)cc1)c1cc2ccccc2cc1O | 43.2% | 37.9% | 82.7% | 100% | 57.8% | 52.2% | 68.4% | 84.6% | 87.9% | 75.9% | 46.3% | 72.4% | 86.3% | 90.9% | 58.5% | 77.9% | 104% | 69.2%
CCn1c(SC/C(=N/O)c2ccccc2)nnc1-c1ccccc1 | 94.8% | 89.7% | 111% | 96.8% | 85.5% | 89.7% | 106% | 121% | 101% | 103% | 120% | 115% | 105% | 98.7% | 112% | 101% | 96.6% | 110%
Cc1c(Cl)cccc1NC(=O)CN1CCOCC1 | 86.1% | 101% | 106% | 111% | 93.9% | 97.1% | 110% | 107% | 92.3% | 100% | 96.1% | 97.4% | 98.7% | 94.5% | 98.1% | 97% | 103% | 97.3%
CN1C(C(=O)Nc2ccccn2)=C(O)c2sc(Cl)cc2S1(=O)=O | 96.1% | 94.5% | 95.9% | 104% | 106% | 104% | 99.6% | 105% | 98.5% | 95.4% | 92.6% | 108% | 97.6% | 95.8% | 96.6% | 100% | 95.1% | 104%

Reference: PubChem BioAssay (NCI)
